High-throughput results (PubChem)
PAFAH1B2 FP inh: blocks human PAF acetylhydrolase 1b catalytic subunit 2. recombinant PAFAH1B2, FP-rhodamine activity probe, fluorescence polarization. inhibition, % at 3.39 µM. hit rate 1.2% among 340,000. AID 492953;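 active = inhibition above the mean of all tested compounds plus 3 SD, cut at about 24% in these data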;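 also: 0% = enzyme with DMSO and 100% = wells lacking PAFAH1B2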
pPAFAH FP inh: inhibitors of human plasma PAF acetylhydrolase (pPAFAH); recombinant pPAFAH, FP-rhodamine probe fluorescence polarization; hit rate 1.5% among 330,000; Q13093; inhibition, % at 3.39 µM;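 active = inhibition above the mean inhibition across the screen plus 3 SD, cut at about 25% in these data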;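 also: inhibitors block binding of the rhodamine activity-based probe so polarization drops; 0% = enzyme with DMSO and 100% = wells lacking pPAFAH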
PAFAH1B3 inh: blocks human PAF acetylhydrolase 1B catalytic subunit 3 | Q15102 | recombinant PAFAH1B3, FP-rhodamine probe, fluorescence polarization | inhibition, % at 3.39 µM | hit rate 0.28% among 340,000;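 active = inhibition above the screen-wide average of all tested compounds plus 3 SD, cut at about 25% in these data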;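 also: 0% = enzyme with DMSO only and 100% = wells lacking PAFAH1B3 protein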
PME-1 inh: blocks human protein phosphatase methylesterase 1; recombinant PME-1, FP-Rh probe fluorescence polarization; hit rate 0.53% among 320,000; inhibition, % at 5.9 µM; AID 2130; Q9Y570;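 active = inhibition above the campaign mean of all compounds plus 3 SD, cut at about 26% in these data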;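 also: competitive labeling of PME-1 active site by serine hydrolase directed probe; 0% = PME-1 with DMSO and 100% = wells lacking PME-1 enzyme; inhibitors block probe labeling so polarization falls and inhibition rises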
Target sequence (Q9Y570 whole entry, looked up): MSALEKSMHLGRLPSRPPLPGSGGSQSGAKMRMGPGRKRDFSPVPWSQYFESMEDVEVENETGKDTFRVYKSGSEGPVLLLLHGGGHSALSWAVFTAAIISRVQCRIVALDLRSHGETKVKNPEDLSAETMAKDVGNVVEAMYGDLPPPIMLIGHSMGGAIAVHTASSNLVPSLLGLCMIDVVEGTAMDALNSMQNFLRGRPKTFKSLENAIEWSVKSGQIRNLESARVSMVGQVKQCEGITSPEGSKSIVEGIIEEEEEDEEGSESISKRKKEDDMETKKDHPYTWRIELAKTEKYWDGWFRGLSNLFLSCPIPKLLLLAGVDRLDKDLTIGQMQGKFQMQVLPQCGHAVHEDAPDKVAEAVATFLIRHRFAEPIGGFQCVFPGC
Fam108B counter: blocks mouse Fam108B hydrolase in RBBP9 counter-screen. recombinant Fam108B, FP-Rh probe fluorescence polarization. inhibition, % at 9.51 µM. hit rate 0.33% among 300,000. AID 1947;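 active = inhibition above the screen mean inhibition plus 3 SD, computed separately per campaign, cut at about 18% in these data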;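 also: inhibitors lower polarization as less probe binds the enzyme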
PAFAH2 inh: inhibitors of human PAFAH2 | Q99487 | AID 492956 | hit rate 0.99% among 340,000 | inhibition, % at 3.39 µM | recombinant PAFAH2, FP-rhodamine activity probe, fluorescence polarization;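 active = inhibition above the mean over all tested compounds plus 3 SD, cut at about 30% in these data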;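 also: inhibitors block probe labeling of enzyme so polarization drops; 0% = enzyme with DMSO and 100% = wells lacking PAFAH2 protein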
Active calls of the source: *; x = no result shown. A selection: hits, their analogues and other compounds. The true share with any hit is near 2.9%.

SMILES	PAFAH1B2 FP inh	pPAFAH FP inh	PAFAH1B3 inh	PME-1 inh	Fam108B counter	PAFAH2 inh
CN1CCN(S(=O)(=O)c2cccc(C(=O)N(c3ccccn3)C3CCCCC3)c2)CC1	4.3	5.3	14.0	2.2	-0.3	4.7
CCN1CCN(Cc2cc(=O)oc3cc4c(cc23)CCC4)CC1	1.6	2.0	-6.1	2.4	-4.3	-1.8
CCN(CC)CCn1c(SCC(=O)Nc2ccc3c(c2)CCC3)nc2ccccc2c1=O	24.9*	2.4	-5.8	-3.2	x	5.7
COc1ccc(C)cc1N=Nc1ccc(O)c2ncccc12	2.8	x	3.4	x	x	-2.4
CC1=N/C(=C/c2cc(Br)cc(Br)c2O)C(=O)O1	4.8	3.8	5.4	-5.0	4.4	1.8
CCN(C[C@H]1N[C@@](C)(C(=O)OC)[C@H]2C(=O)N(Cc3ccccc3)C(=O)[C@@H]12)C(=O)Nc1ccc(OC)cc1	4.2	-1.4	7.4	x	x	1.3
CCN(CC)S(=O)(=O)c1cccc(C(=O)OCC(=O)NC(C)c2ccccc2)c1 (stereo not given)	4.7	26.7*	4.9	0.5	0.2	44.9*
CCc1ccc(-n2cc(-c3ccc([N+](=O)[O-])cc3)[nH]c2=S)cc1	0.0	-0.5	-18.4	9.3	-0.2	-5.7
COc1ccc(N2C(=O)[C@@H]3[C@H](C2=O)[C@H]2c4ccccc4C=CN2[C@@H]3C(=O)Nc2ccccc2)cc1	8.7	3.9	7.9	13.3	24.6*	5.8
Cc1ccc(NC(=O)c2cc(N3C(=O)C=CC3=O)ccc2N2CCOCC2)cc1	-5.0	x	-0.7	x	x	-11.2
COc1ccc(NC(=O)COC(=O)/C=C/c2ccccc2[N+](=O)[O-])cc1OC	6.1	29.7*	5.5	1.9	2.7	17.4
Cc1cc2[nH]c(=O)c(=O)[nH]c2cc1S(=O)(=O)N1CCN(c2ccccc2)CC1	11.6	3.2	2.3	1.6	3.4	-0.1
COc1cccc(/C=N/n2c(-c3ccco3)nc3ccccc3c2=O)c1	-1.1	-4.7	-2.4	-1.5	5.1	-3.5
C[C@H](NC(=O)c1nc[nH]c1C(=O)N1CCNCC1)C(=O)OC(C)(C)C	7.7	1.8	1.4	1.6	-1.3	3.7
Cc1ccc(S(=O)(=O)Oc2ccc(/C=N/NC(=O)c3nn(C)cc3[N+](=O)[O-])cc2)cc1	28.5*	2.4	-4.3	10.3	-3.1	-3.3
O=C(Nc1ccc(S(=O)(=O)Nc2nccs2)cc1)c1cc(-c2ccccc2Cl)nc2ccccc12	2.6	25.2*	9.6	0.4	11.8	-1.9
CC(/C=N/NC(=O)CSc1nnc(SCc2ccccc2)s1)=C\c1ccco1	0.0	27.0*	8.6	-6.0	-3.4	6.8
COc1ccc(S(=O)(=O)N2c3ccc(F)cc3CCC2C)cc1 (stereo not given)	26.9*	0.4	11.4	2.7	3.9	-11.1
CC(=O)c1ccc(S(=O)(=O)NCCC(=O)OCC(=O)NCCc2ccccc2)cc1	3.9	16.4	-3.2	6.1	-8.0	-4.3
COc1cc(/C=N\Nc2nc3ccccc3o2)cc(OC)c1OC	9.6	8.4	1.3	28.8*	-0.3	-1.1
O=C(COC(=O)c1ccc([N+](=O)[O-])s1)NCc1ccc(F)cc1	17.0	25.6*	44.3*	8.4	6.2	52.5*
Cc1cc2ncn(S(=O)(=O)N3CCCCC3)c2cc1C	24.8*	6.1	0.8	2.3	2.6	-8.2
Cn1ccnc1SCC(=O)Nc1ccc(Br)cc1C(F)(F)F	-5.3	0.3	-1.2	5.0	1.3	6.5
C=CCN1C=C2C(=O)C(C)(OC(=O)c3cccs3)C(=O)C=C2C=C1CCCC(=O)OC (stereo not given)	3.2	1.1	1.4	8.0	-0.7	0.9
Cc1ccc(C)c(SCC(=O)OCC(=O)c2ccco2)c1	0.7	28.2*	5.9	0.7	0.4	15.4
NC(CO)C(=O)NNCc1ccc(O)c(O)c1O (stereo not given)	5.8	27.6*	19.0	-17.3	6.4	8.1
CC1(C)CC(=O)c2cnc(N)nc2C1	-0.5	-0.6	-0.5	-11.1	-2.0	-0.3
Cc1ccc(NC(=O)CS(=O)CC(=O)N(CC(=O)NC(C)(C)C)c2cccc(C)c2C)cc1 (stereo not given)	11.9	2.4	3.9	6.0	4.2	-0.3
Nc1ncc(N=Nc2cc(C(=O)O)ccc2Cl)s1	7.9	25.6*	21.5	-2.8	13.8	22.0
O=C(NCCc1ccc(Cl)cc1)c1ccc2ccccc2n1	25.1*	7.7	1.5	3.3	-1.2	7.6
